A short description of assay [1]: qHTS of pediatric cancer cell lines to identify multiple opportunities for drug repurposing: Primary screen for BT-37 cells (AID 1347094). Note: potency is the fitted concentration of half-maximal effect. The method, boiled down:
(§1)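 Cells seeded at 500-1,000 cells/well in growth media, rested 5 hours at 37 degrees C, 5% CO2, then dosed; MIPE compounds at 11-point (from 0.78 nM) and NPC at 8-point (from 0.59 nM) final concentrations. Viability by CellTiter-Glo luminescence after 48 hours.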

Assay [2] in a line: qHTS of pediatric cancer cell lines to identify multiple opportunities for drug repurposing: Primary screen for NB-EBc1 cells (AID 1347095). Note: potency is the fitted concentration of half-maximal effect. The essentials:
as §1

Assay [3] is described as follows: qHTS of pediatric cancer cell lines to identify multiple opportunities for drug repurposing: Primary screen for U-2 OS cells (AID 1347096). Note: nearly all actives have a fitted effect of over 50% in size. Note: potency is the fitted concentration of half-maximal effect. The method, boiled down:
(§2)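 Cells (500-1,000/well) in growth media were settled 5 h at 37 degrees C, then given compounds for 48 h. Viability was read as CellTiter-Glo luminescence. Primary runs used MIPE at 11 points (0.78 nM-46 µM) and NPC at 8 points (0.59 nM-46 µM); follow-ups used 11 points.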
Background: In qHTS, concentration-response curves come from the screen itself.

A short description of assay [4]: qHTS of pediatric cancer cell lines to identify multiple opportunities for drug repurposing: Primary screen for Saos-2 cells (AID 1347097). Note: nearly all actives have a fitted effect of over 40% in size. Note: potency is the fitted concentration of half-maximal effect. The method, boiled down: as §1
Assay [5] can be described thus: qHTS of pediatric cancer cell lines to identify multiple opportunities for drug repurposing: Primary screen for SK-N-SH cells (AID 1347098). Note: nearly all actives have a fitted effect of over 65% in size. Note: potency is the fitted concentration of half-maximal effect. The method, boiled down:
(§3)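 Cells (500-1,000/well) rested 5 h, then received compounds for 48 h; metabolically active cells were measured by CellTiter-Glo luminescence. Final concentrations spanned up to 46 µM (MIPE, 11-point) or 0.59 nM-46 µM (NPC, 8-point) in primary screens, 11-point in follow-ups.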

Assay [6] is described as follows: qHTS of pediatric cancer cell lines to identify multiple opportunities for drug repurposing: Primary screen for NB1643 cells (AID 1347099). Note: nearly all actives have a fitted effect of over 50% in size. Note: potency is the fitted concentration of half-maximal effect. The method, boiled down: as §1
Assay [7] is described as follows: qHTS of pediatric cancer cell lines to identify multiple opportunities for drug repurposing: Primary screen for LAN-5 cells (AID 1347100). Note: potency is the fitted concentration of half-maximal effect. The essentials: as §2
Assay [8] in a line: qHTS of pediatric cancer cell lines to identify multiple opportunities for drug repurposing: Primary screen for BT-12 cells (AID 1347101). Note: nearly all actives have a fitted effect of over 25% in size. Note: potency is the fitted concentration of half-maximal effect. The method, boiled down:
as §3

The nature of assay [9]: qHTS of pediatric cancer cell lines to identify multiple opportunities for drug repurposing: Primary screen for Rh18 cells (AID 1347102). Note: nearly all actives have a fitted effect of over 65% in size. The essentials:
as §2

The nature of assay [10]: qHTS of pediatric cancer cell lines to identify multiple opportunities for drug repurposing: Primary screen for OHS-50 cells (AID 1347103). Note: nearly all actives have a fitted effect of over 40% in size. Note: potency is the fitted concentration of half-maximal effect. The method, boiled down:
as §3

The source of these data is PubChem BioAssay (NCATS).

Inconclusive results are not listed. Active and inactive are the calls of the source. Calls come from the whole dose curve; as a rule, active = well fitted curve in the direction sought with a large enough effect; inconclusive = small, poorly fitted or top-dose-only effect, or another doubt; inactive = no such curve, though single readings can be large; an effect the other way counts as inactive or inconclusive.

For `CCN(CCO)CCn1c(Cc2ccccc2)nc2c1c(=O)n(C)c(=O)n2C`, the Potency entry in [1], in assay [2], in assay [3], in assay [4], in assay [5] and in assay [6] was “inactive” in each case. Further, the Potency result in [7], in [8], in assay [9] and in assay [10] was “inactive” throughout.

For the molecule `CC(Cc1ccccc1)NCCn1cnc2c1c(=O)n(C)c(=O)n2C` (configuration not stated), the Potency entry in [1], in assay [2], in [3], in assay [4], in [5] and in assay [6] was “inactive” throughout. The Potency result in assay [7], in assay [9] and in assay [10] was “inactive” in each case.

Turning to `COC1CC(=C(c2cccs2)c2cccs2)C[N+](C)(C)C1` (configuration not stated), the Potency result in [1], in assay [2], in assay [3], in assay [4], in assay [5] and in [6] was “inactive” each time. The Potency entry in assay [7], in assay [9] and in assay [10] was “inactive” in each case.

As for `Nc1ccccc1C(=O)O`, the Potency entry in [1], in assay [2], in [3], in assay [4], in assay [5] and in [6] was “inactive” throughout. The Potency entry in [7], in assay [8], in assay [9] and in [10] was “inactive” each time.

As for `Oc1ccc(Cl)cc1`, the Potency result in assay [1], in assay [2], in assay [3], in assay [4], in [5] and in [6] was “inactive” in each case. Also, the Potency result in assay [7], in assay [8], in [9] and in assay [10] was “inactive” in each case.

For `CCC1(c2ccccc2)C(=O)N(COC)C(=O)N(COC)C1=O`, the Potency result in assay [1], in assay [2], in [3], in assay [4], in [5] and in [6] was “inactive” in each case. Moreover, the Potency entry in assay [7], in [8], in assay [9] and in [10] was “inactive” in each case.

As to `O=P1(N(CCCl)CCCl)NCCCO1` (configuration not stated), the Potency result in assay [1], in [2], in [3], in [4], in assay [5] and in assay [6] was “inactive” in each case. Besides, the Potency entry in assay [7], in assay [8], in assay [9] and in assay [10] was “inactive” throughout.

Regarding `CC(C)(N)Cc1ccccc1Cl`, the Potency result in [1], in assay [2], in assay [3], in [4], in assay [5] and in assay [6] was “inactive” throughout. Further, the Potency result in assay [7], in assay [8], in assay [9] and in assay [10] was “inactive” in each case.

Turning to `CN1C(=O)COc2c(C(=O)NC3CN4CCC3CC4)cc(Cl)cc21` (configuration not stated), the Potency entry in assay [1], in [2], in assay [3], in assay [4], in assay [5] and in [6] was “inactive” throughout. The Potency entry in assay [7], in assay [8], in assay [9] and in assay [10] was “inactive” in each case.

For the molecule `COc1ccc2c3c1O[C@H]1[C@H](O)CC[C@H]4[C@@H](C2)N(C)CC[C@@]341`, the Potency entry in assay [1], in [2], in assay [3], in assay [4], in assay [5] and in assay [6] was “inactive” throughout. For the same molecule, the Potency entry in [7], in assay [8], in [9] and in assay [10] was “inactive” each time.

On to `C[C@](O)(CS(=O)(=O)c1ccc(F)cc1)C(=O)Nc1ccc(C#N)c(C(F)(F)F)c1`, for which the Potency in assay [1] is 19.3 µM (active); in assay [2] it was 4.69 µM (active); in [3] it was 14.8 µM (active); in assay [5] it was 2.41 µM (active); in assay [6] it was 2.96 µM (active); in assay [7] it was 2.96 µM (active). The Potency result in assay [4] and in assay [10] was “inactive” throughout.

Turning to `CCN(CC)C(=O)[C@@H]1C=C2c3cccc4[nH]cc(c34)C[C@H]2N(C)C1`, the Potency result in assay [3], in [6], in assay [8], in [9] and in [10] was “inactive” each time. In assay [7], the Potency is 71.3 µM (active).

Turning to `COc1cccc(C(=O)CCN[C@@H](C)[C@H](O)c2ccccc2)c1`, the Potency entry in assay [1], in assay [3], in assay [8] and in [9] was “inactive” in each case. In addition, in assay [5], the Potency is 30.7 µM (active).

`CC1(C)C(C=C(Cl)Cl)C1C(=O)OC(C#N)c1cccc(Oc2ccccc2)c1` (configuration not stated): the Potency entry in assay [1], in [2], in assay [3], in [4], in assay [6] and in assay [7] was “inactive” each time. The Potency result in [8], in [9] and in assay [10] was “inactive” each time.

`C[C@]12CC[C@@H]3c4ccc(OC(=O)N(CCCl)CCCl)cc4CC[C@H]3[C@@H]1CC[C@@H]2OP(=O)(O)O`: the Potency result in [1], in assay [3], in [5], in assay [6], in assay [7] and in assay [8] was “inactive” throughout. Moreover, the Potency result in [9] and in assay [10] was “inactive” throughout.

Regarding `O=C(CCCN1CCC2(CC1)C(=O)NCN2c1ccccc1)c1ccc(F)cc1`, the Potency result in assay [2], in [3], in assay [5], in assay [6], in assay [7] and in [9] was “inactive” each time.

As to `CC(C)C[C@H](CN)CC(=O)O`, the Potency entry in assay [1], in [2], in assay [3], in [4], in assay [7] and in assay [8] was “inactive” each time. The Potency result in assay [9] and in assay [10] was “inactive” in each case.

Regarding `O=c1c(C2CC(c3ccc(-c4ccc(Br)cc4)cc3)Cc3ccccc32)c(O)sc2ccccc12` (configuration not stated), the Potency in assay [2] was 7.5 µM (active); in [6] it was 10.6 µM (active); in [7], 10.6 µM (active). For the same molecule, the Potency entry in [3] and in assay [9] was “inactive” in each case.

Consider `C[C@]12CC[C@H]3[C@@H](CCC4=CC(=O)CC[C@@H]43)[C@@H]1CC[C@@H]2OC(=O)CCc1ccco1`, for which the Potency entry in assay [1], in assay [2], in assay [3], in assay [5], in assay [6] and in assay [7] was “inactive” in each case. In addition, the Potency result in assay [8] and in assay [9] was “inactive” throughout.

On to `CN1CC[C@]23c4c5ccc(O)c4O[C@H]2[C@@H](O)C=C[C@H]3[C@H]1C5`, for which the Potency result in assay [1], in assay [2], in [3], in assay [7], in [9] and in [10] was “inactive” in each case.

In the case of `C[C@]12CC[C@H]3[C@@H](CCC4=CC(=O)CC[C@@H]43)[C@@H]1CC[C@@H]2OC(=O)CCC1CCCCC1`, the Potency entry in assay [3], in [5], in assay [6], in assay [8] and in assay [9] was “inactive” throughout.

For `Clc1ccc(C(c2ccc(Cl)cc2)C(Cl)(Cl)Cl)cc1`, the Potency result in assay [3], in assay [7], in [8] and in [9] was “inactive” in each case.

Regarding `C[C@]12CCC(=O)C=C1CC[C@@H]1[C@H]3CC[C@](C)(O)[C@@]3(C)CC[C@@H]12`, the Potency in [4] was 27.5 µM (active); in assay [6] it was 34.7 µM (active); in [8] it was 28.6 µM (active); in [10], 25.5 µM (active). For the same molecule, the Potency entry in [9] is “inactive”.

On to `COP(=S)(OC)SCN1C(=O)c2ccccc2C1=O`, for which the Potency result in assay [1], in assay [2], in assay [3], in [5], in [7] and in [8] was “inactive” each time. Also, the Potency entry in [9] and in assay [10] was “inactive” each time.

For `CCCCC/C=C\C/C=C\C/C=C\C/C=C\CCCC(=O)NCC(=O)O`, the Potency entry in [1], in assay [3], in assay [5], in [6], in [7] and in assay [8] was “inactive” throughout. The Potency entry in assay [9] and in assay [10] was “inactive” each time.

Consider `O=C1CN=C(c2ccccc2)c2cc([N+](=O)[O-])ccc2N1`, for which the Potency entry in assay [1], in [2], in assay [3], in assay [5], in assay [6] and in assay [7] was “inactive” in each case. In addition, the Potency entry in assay [8], in [9] and in [10] was “inactive” in each case.

For `O=C1c2ccccc2C(=O)C1C(=O)C(c1ccccc1)c1ccccc1`, the Potency entry in assay [1], in assay [3], in assay [5], in assay [6], in assay [8] and in [9] was “inactive” throughout.

For the molecule `C[C@]12CC[C@H]3[C@@H](CC[C@@]45O[C@H]4C(O)=C(C#N)C[C@]35C)[C@H]1CC[C@H]2O`, the Potency result in assay [1], in assay [3], in assay [9] and in assay [10] was “inactive” throughout. Also, the figures for the Potency in assay [5], in assay [6] and in assay [7] were 12.1 µM (active), 13.2 µM (active) and 16.6 µM (active), respectively.

In the case of `O=C1OC(CCN2CCCCC2)OC1(c1ccccc1)c1ccccc1` (configuration not stated), the Potency result in assay [1], in [2], in assay [3], in assay [4], in assay [8] and in [9] was “inactive” throughout. Also, in assay [10], the Potency result is “inactive”. Moreover, in assay [7], the Potency is 4.73 µM (active).
